TbPYK inhibitor: inhibitors of Trypanosoma brucei pyruvate kinase. Q57TT1. AID 624173. 410,000 compounds, 0.12% hits. Potency, µM (series often up to 76.8 µM), without a hit: at the highest dose activity, negative = inhibition, actives largely listed as inhibitors. TbPYK enzyme, Kinase-Glo Plus ATP luminescence, 45 min; further: on the % scale 0 is the no-effect control and ±100 the full control effect; nearly all actives have a fitted effect of over 50% in size
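Enzyme and substrate buffer are dispensed first and compound is pin-transferred. ADP at 130 uM final then starts the reaction, which runs 45 min at room temperature. Detection reagent is added for 10 min before luminescence is imaged.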
LmPK inh: blocks Leishmania mexicana pyruvate kinase activity. AID 1721. 290,000 compounds, 0.37% hits. purified LmPK, Kinase-Glo ATP luminescence, 1 h. Potency, µM (highest dose often 57.5 µM), for the others: top-dose activity change, negative = inhibition, usual class: inhibitors; further: on the % scale 0 is the no-effect control and ±100 the full control effect
Target sequence (Q27686 whole entry, looked up): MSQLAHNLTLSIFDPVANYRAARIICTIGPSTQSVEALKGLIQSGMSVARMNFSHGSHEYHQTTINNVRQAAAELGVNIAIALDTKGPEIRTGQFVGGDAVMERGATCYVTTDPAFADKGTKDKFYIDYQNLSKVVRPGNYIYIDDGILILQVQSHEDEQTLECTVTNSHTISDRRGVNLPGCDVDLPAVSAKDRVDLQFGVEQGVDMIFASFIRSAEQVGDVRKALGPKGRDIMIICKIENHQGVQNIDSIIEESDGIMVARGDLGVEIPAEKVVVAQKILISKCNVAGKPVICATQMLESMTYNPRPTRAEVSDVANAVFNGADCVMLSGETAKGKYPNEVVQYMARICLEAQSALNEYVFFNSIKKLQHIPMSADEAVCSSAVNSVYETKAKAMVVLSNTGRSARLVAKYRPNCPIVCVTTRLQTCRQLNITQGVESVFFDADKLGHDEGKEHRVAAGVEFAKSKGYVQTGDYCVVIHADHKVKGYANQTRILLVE
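Pyruvate kinase activity monitored as ATP production (luciferase luminescence). Conditions: 0.1 nM enzyme, 0.5 mM PEP, 0.1 mM ADP, 1 h, RT; normalized against uninhibited and no-enzyme wells.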
AMA1-RON2 inh: inhibitors of Plasmodium falciparum AMA1-RON2 interaction; 360,000 compounds, 0.2% hits; AID 720542; AlphaScreen AMA1-biotinylated RON2 peptide binding; Potency, µM (titrated, usually from 58.2 µM), for the others: at the highest dose activity change, negative = inhibition, usual class: inhibitors;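 further: 0% = vehicle wells and -100% = peptide control; nearly all actives have a fitted effect of over 45% in size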
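AMA1 (3D7) with his tag at 25 nM final met compounds first, then biotinylated RON2 peptide at 25 nM; detection used donor plus acceptor beads, 10 µg/mL apiece, read by AlphaScreen after 30 min at room temperature.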
RE007 growth inh: less growth of the S. pombe RE007 Vpr strain | Potency, µM (titrated, usually from 92.2 µM), for the others: top-dose activity change, negative = less growth, actives largely listed as inhibitors | S. pombe RE007 Vpr strain, BacTiter-Glo ATP luminescence, 24 h | 360,000 compounds, 0.21% hits; active means well fitted falling curve with a large enough effect; inconclusive means small, poorly fitted or top-dose-only effect; inactive means no such curve, though single readings can be large or run the other way; further: on the % scale 0 is the no-effect control and ±100 the full control effect; nearly all actives have a fitted effect of over 50% in size
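Fission yeast RE007 carrying one integrated HIV-1 vpr copy, seeded at OD 0.01 in PMG+AL medium with 23 nL pinned compound. Grown 24 h at 30 degrees; viability read by BacTiter-Glo luminescence after 5 min.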
SARS PLP yeast: blocks SARS-CoV papain-like protease in a yeast assay; S. cerevisiae expressing SARS-CoV PLpro, growth rescue; 330,000 compounds, 0.19% hits; Potency, µM (doses to about 32.9 µM), without a hit: at the highest dose activity, positive = growth rescue, actives largely listed as activators; calls by dose curve; further: 0% is about no effect; nearly all actives have a fitted effect of over 55% in size
Numbers without * were called inactive; u = inconclusive; x = no result given; [ ] = dose if it differs, or a comment. Shown are actives, neighbours in structure and some others; about 0.81% of the full set was active somewhere. Unless noted, the call rests on the fitted dose curve; in most records, active means well fitted curve in the direction sought with a large enough effect; inconclusive means small, poorly fitted or top-dose-only effect, or another doubt; inactive means no such curve, though single readings can be large; an effect the other way counts as inactive or inconclusive. Potency means the concentration at half of the fitted maximal effect.

SMILES | TbPYK inhibitor | LmPK inh | AMA1-RON2 inh | RE007 growth inh | SARS PLP yeast
CCCCN(CCCC)Cc1cc(=O)oc2cc(C)c(Cl)cc12 | 2% | x | 0% | -21% | x
CC(=O)Nc1ccc(-n2cc(-c3ccccc3)[nH]c2=S)cc1 | 3.2µM* | u | 83% | 5% | 1%
COc1cc(OC)c(-c2c3cc(O)c(=O)cc-3oc3cc(O)c(O)cc23)cc1OC | -15% | -18% | 7.9µM* | u | 3.2µM*
O=c1sc2ccccc2c(=O)n1Cc1ccccc1F | -3% | 1% | 20% | -5% | 4%
N#Cc1nc(-c2cccc3ccccc23)oc1NCC#CCOC(=O)c1cccs1 | x | x | x | x | -2%
C=CCN1CC(C(=O)N(CCCN(C)C)C(=O)NCC)CC2c3cccc4[nH]cc(c34)CC21 (configuration not stated) | -8% | x | x | x | x
Cc1c(C)c2c(c(C)c1OC(=O)CCC(=O)OCCO)CC[C@](C)(CCC[C@H](C)CCC[C@H](C)CCCC(C)C)O2 | 4% | x | x | x | x
CC(=O)NC(CCC(N)=O)C(=O)O (configuration not stated) | 3% | x | x | x | x
Cc1ccc(-n2nc3c(n2)/C(=N/O)CC/C3=N\O)cc1 | -14% | 14µM* | -4% | u | -35%
Cc1[nH]n(-c2ccccc2)c(=S)c1C=Nc1cccc([N+](=O)[O-])c1 | 3.2µM* | -27% | 8% | 13% | 6%
COc1ccc(CSCCc2n[nH]c(=S)n2-c2ccccc2)cc1 | 3.2µM* | -3% | 81% | 12% | 2%
O=C(O)C1Nc2c(O)cc(Cl)c([N+](=O)[O-])c2C2C=CCC12 (configuration not stated) | -26% | u | 2.2µM* | 5% | u
COc1ccc(-n2cc(-c3ccccc3)[nH]c2=S)cc1 | u | u | 11% | 15% | -12%
Cc1ccc(-c2cn3cccc(C)c3n2)cc1 | 1% | 25µM* | -17% | -24% | -3%
CC(=O)c1ccc2c(c1)C1C=CCC1C(C(=O)O)N2 (configuration not stated) | -20% | -20% | 4µM* | -1% | 0%
CCC(C)NC(=O)c1ccc(Cn2c(=O)c3cccn3c3cccnc32)cc1 (configuration not stated) | -10% | x | x | x | x
COc1cccc(-n2c(Cn3nc(C(F)(F)F)cc3C)n[nH]c2=S)c1 | 4µM* | -6% | 32% | x | 6%
CC1CCCCC1n1c(-c2cccnc2)n[nH]c1=S (configuration not stated) | 11µM* | 20µM* | 107% | 9% | 0%
O=C(CCN1CCc2ccccc2C(c2ccccc2)C1)c1ccc2c(c1)OCCO2 (configuration not stated) | u | -1% | -14% | 5.6µM* | -26%
O=[N+]([O-])c1cccc2c([N+](=O)[O-])cccc12 | -3% | x | 11% | -4% | -5%
O=C(CN1C(=O)COc2ccc(S(=O)(=O)NC3CCCC3)cc21)Nc1ccc(Cl)cc1 | -3% | x | x | x | x
Oc1c(C(c2ccccc2)N2CCCCC2)ccc2ccccc12 (configuration not stated) | -2% | x | -5% | -7% | x
O=C(/C=C/c1cccs1)N1CCN(c2ccc(O)cc2)CC1 | -10% | 16µM* | -7% | 137% | -1%
Nc1ccc(S(=O)(=O)NNC(=O)C(=O)NNc2ccccn2)cc1 | -1% | 0% | 45% | -1% | 2%
CCn1c(-c2csc3c2CCCC3)n[nH]c1=S | u | u | 36% | 25% | 29%
SMILES | TbPYK inhibitor | LmPK inh | AMA1-RON2 inh | RE007 growth inh | SARS PLP yeast
Cc1ccc(C(=O)NCc2ccc(Cl)c(Cl)c2)o1 | 1% | 3% | -17% | 25µM* | -6%
Cc1ccc(C(=O)NCc2ccc(F)cc2)cc1NC(=O)c1nsc2ccccc12 | 0% | x | x | x | x
Cn1c(=O)n(Cc2ccccc2Cl)c(=O)c2c1[nH]c(=S)n2C | 7.9µM* | -1% | -7% | 6% | 1%
CCCOc1ccc(N2C(=O)CC(SCCc3nc4ccccc4[nH]3)C2=O)cc1 (configuration not stated) | -10% | -9% | 8% | -11% | -5%
Cc1c(Cl)cccc1NC(=O)CC1Oc2ccccc2NC1=O (configuration not stated) | 1% | 0% | 0% | u | -1%
CCOc1ccc(N(C)C(=O)c2oc(=O)c3ccccc3c2-c2ccccc2)cc1 | -3% | x | x | x | x
CC#CCN1c2ccccc2[C@]23C[C@@H](C(=O)OC)N(S(=O)(=O)c4ccc(OC)cc4)C2=NC(C(=O)OC)=C(C(=O)OC)[C@H]13 | x | 0%[11.5 µM] | x | x | x
[Cl][Pt][Cl] | 10µM* | x | x | x | x
CN(C)c1ccc(N=Nc2ccc(S(N)(=O)=O)cc2)cc1 | -5% | -6% | -17% | 20% | 2%
COc1cc(O)c(C(=O)O)c(-c2cc(O)c(O)cc2C)c1 | 10µM* | u | -14% | -3% | -2%
NNCc1ccccc1 | 4% | x | 32µM* | -4% | x
CCCCN1CC(COC)Oc2cccc(F)c2S1(=O)=O (configuration not stated) | 1% | x | 10% | 3% | x
CC1=NN(c2ccccc2)C(=O)C1C(=O)c1ccccc1 (configuration not stated) | -3% | 3% | -1% | -14% | u
CC(C)(C)c1ccc(C2Sc3ccccc3NC3=C2C(=O)c2ccccc23)cc1 (configuration not stated) | -6% | x | x | x | x
COc1ccc(OCc2n[nH]c(=S)n2Cc2ccco2)cc1 | 2.8µM* | -13% | 92% | 2% | 5%
CC(=O)Nc1cc2c(cc1Br)OCCO2 | -5% | 0% | -5% | 13% | -1%
C/C(=N\NC(=O)c1csc(C)c1C)c1ccco1 | -23% | 14µM* | 27% | 3% | 18%
CCOC(=O)N=Nc1c2ccccc2c2nc3no[nH]c3nc12 | 3% | -5% | 7% | 5µM* | -33%
O=C(NNC1CC(=O)N(c2ccc(Br)cc2)C1=O)c1cccs1 (configuration not stated) | 4% | 3% | 109% | 10% | 0%
O=C(Nc1ccccc1)c1nnsc1S(=O)c1ccc(Cl)cc1 (configuration not stated) | u | 0% | -4% | 2.8µM* | -41%
COc1ccc(N(CC(=O)NCc2ccc(F)cc2)C(=O)c2snc(C(N)=O)c2N)cc1 | -4% | -9% | 20% | -16% | 16µM*
C[N+](C)(C)CCOP(=O)(O)OP(=O)([O-])OCC1OC(n2ccc(N)nc2=O)[C@H](O)[C@@H]1O (some centres not stated) | 1% | x | x | x | x
CCCOc1ccc(N2C(=O)CC(N(Cc3ccccc3)N=O)C2=O)cc1 (configuration not stated) | 2% | 4% | -16% | -12% | 0%
COc1ccc(Nc2c([N+](=O)[O-])ccc3c2=NC2(CCCCC2)N=3)cc1 | -12% | -6% | 8.9µM* | -26% | 0%
COc1ccc(S(=O)(=O)/N=C2\C=C(Nc3ccc(O)cc3)C(=O)c3ccccc32)cc1 | -27% | -21% | 18µM* | -21% | -1%
SMILES | TbPYK inhibitor | LmPK inh | AMA1-RON2 inh | RE007 growth inh | SARS PLP yeast
CC1=CC(=O)C=CC1=Nc1ccc(N(C)C)cc1 | 35µM* | x | 4µM* | -9%[18.4 µM] | x
S=c1[nH]nc(-c2ccccc2)n1CC1CCCO1 (configuration not stated) | u | -11% | 32% | 10% | x
CC(c1ccc(F)cc1)n1c(Cn2ncc3ccccc3c2=O)n[nH]c1=S (configuration not stated) | 13µM* | 6% | 68% | 18% | 1%
CCOC(=O)c1c(C)n(-c2ccc(OC)cc2)c2ccc(OC(=O)COc3ccccc3)cc12 | 2% | x | x | x | x
Cc1ccc2c(c1)N(C(=O)c1ccco1)C(C)(C)c1ssc(=S)c1-2 | -6% | -4% | 12µM* | -3% | 6%
O=c1c2ccccc2cnn1Cc1n[nH]c(=S)n1-c1ccc(F)cc1 | u | 1% | 0% | 15% | -1%
O=C(CS(=O)(=O)c1ccccc1)c1ccc2c(c1)OCCO2 | 6% | 13µM* | 17% | 17% | u

Screens (PubChem BioAssay)
